MITF primary = inhibitors of human MITF; hit rate 0.91% among 650,000; inhibition, % at 2.6 µM; O75030; AID 1259374; AlphaScreen MITF homodimerization, bead proximity signal; in the data active means inhibition above about 50%;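 further: 0% = vehicle wells with protein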
Target sequence (O75030 whole entry, looked up): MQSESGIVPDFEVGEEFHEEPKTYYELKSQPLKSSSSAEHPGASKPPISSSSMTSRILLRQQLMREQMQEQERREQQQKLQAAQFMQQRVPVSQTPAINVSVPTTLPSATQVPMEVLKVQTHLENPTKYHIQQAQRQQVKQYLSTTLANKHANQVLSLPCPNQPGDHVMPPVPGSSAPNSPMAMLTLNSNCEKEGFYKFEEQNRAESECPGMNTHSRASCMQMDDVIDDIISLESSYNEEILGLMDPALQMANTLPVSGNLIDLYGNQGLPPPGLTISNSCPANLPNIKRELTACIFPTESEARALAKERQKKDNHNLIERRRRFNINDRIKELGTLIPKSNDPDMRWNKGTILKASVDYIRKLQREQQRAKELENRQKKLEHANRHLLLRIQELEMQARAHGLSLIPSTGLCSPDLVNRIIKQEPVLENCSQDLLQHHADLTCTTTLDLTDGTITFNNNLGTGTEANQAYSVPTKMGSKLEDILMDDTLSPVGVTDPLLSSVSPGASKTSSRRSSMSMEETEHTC
TEAD-YAP inh = TEAD-YAP interaction inhibition | HEK-TIYL cells, TEAD-Gal4/YAP UAS-luciferase luminescence | inhibition, % at 9.12 µM | AID 1259422 | hit rate 1.4% among 640,000; in the data active means inhibition above about 32%;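 further: 0% = median of test compound wells and 100% = reference inhibitor wells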
GPR151 activ = activates the human receptor GPR151. Q8TDV0. PathHunter beta-arrestin GPR151 cells, luminescence. activation, % at 11.2 µM. hit rate 1% among 650,000. AID 1508602; in the data active means activation above about 4.9%;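 further: 0% = median of compound wells and 100% = cells with positive control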
FBW7 activator = activators of human E3 ligase FBW7. AlphaScreen FBW7–phospho-cyclin E peptide binding, activator screen. normalized activity (activation), % at 26.1 µM. hit rate 0.13% among 650,000; in the data active means normalized activity above about 1.9%;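 further: purified mutant Fbw7 with reduced substrate affinity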
MITF inh conf = human MITF inhibition, confirmation | inhibition, % at 2.6 µM | AlphaScreen MITF homodimerization, biotin/His-MITF beads | shares compounds with MITF primary | AID 1259372 | hit rate 16% among 4,700;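 active means inhibition above a cutoff derived from the DMSO control wells, cut at about 28% in these data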;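 further: 0% = MITF dimer wells with DMSO only; inhibitors lower the bead chemiluminescence by keeping MITF from dimerizing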
AS interf DR = optically interferes with AlphaScreen signal in dose response. shares compounds with MITF primary. AlphaScreen optical interference counterscreen, cell-free. IC50, µM. hit rate 6% among 480; call rule not given here
AS interf ctr = counter-screen: compounds optically interfering with AlphaScreen; shares compounds with MITF primary; LysRS AlphaScreen counterscreen, signal interference, triplicate; inhibition, % at 2.6 µM; hit rate 7.6% among 4,700;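 active means inhibition above a cutoff derived from the DMSO control wells, cut at about 30% in these data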
Starred values were filed as active, the others as inactive; nt = no result shown. The list is not random: actives were taken first. Their share in the collection is about 3.5%.

SMILES	MITF primary	TEAD-YAP inh	GPR151 activ	FBW7 activator	MITF inh conf	AS interf ctr	others
Cc1cccc(CN(C)CCc2ccccn2)c1	69*	4	1	0	9	25
Cc1ccc2c(c1)CCCN2C(=O)Cc1cccs1	1	-1	2	0	nt	nt
COc1ccc(CN2CCCC(C(=O)N3CCCCC3)C2)c(OC)c1OC (centres undefined)	75*	8	0	0	-14	-11
CCn1c(C)[n+](CC)c2ccc(Cl)cc21	57*	-2	1	0	-2	3
O=C(NC1CCN(Cc2ccccc2)CC1)c1ccc2nc(-c3ccccc3)sc2c1	-10	7	1	0	nt	nt
O=C(O)CC1S/C(=N/N=C2\CSC(=O)N2)NC1=O (centres undefined)	92*	9	0	0	84*	100*
COc1cccc(C(=O)N2CCN(Cc3ccc(C)cc3)CC2)c1	58*	-5	0	1	10	12
COc1cccc(CN2CCC(N3CCN(c4ccccc4OC)CC3)CC2)c1	56*	3	-3	0	-4	-3
O=c1[nH]c(CNCCN2CCOCC2)nc2sc3c(c12)CCC3	105*	2	-1	-1	19	100*
CCCCOCC(O)Cn1cnc2ccccc21 (centres undefined)	55*	-3	-1	0	21	18
COc1cccc(OC)c1C(=O)N1CCN(Cc2ccccc2Br)CC1	63*	10	1	0	2	7
COc1cccc(N2CCN(CC(O)COCC3=CCC4CC3C4(C)C)CC2)c1 (centres undefined)	73*	6	0	0	2	-1
Cc1cc2c(o1)c1cnn(CC(N)=O)c(=O)c1n2C(C)C	-4	-7	1	0	nt	nt
O=C1CSC(=S)N1c1ccc(F)cc1	8	0	-1	0	nt	nt
Cc1nc(-c2ccc(NC(=O)c3ccc(C)c(C)c3)cc2)cs1	2	-64	-1	0	nt	nt
COc1ccc2nc(-c3ccc(N)cc3)[nH]c2c1	1	54*	-7	0	nt	nt
Cc1cc(C)c2oc(-c3cccc(NC(=O)c4ccc(C)c(Cl)c4)c3)nc2c1	0	7	4	0	nt	nt
CSc1nnc(CN(C)Cc2cc3ccccc3s2)n1CC1CCCO1 (centres undefined)	12	2	1	0	nt	nt
CN(C)c1ccc(NC2CC(=O)N(c3cccc(Cl)c3)C2=O)cc1 (centres undefined)	18	4	0	0	nt	nt
COc1cc(CN2CCN(C(=O)c3ccc(F)cc3)CC2)cc(OC)c1O	53*	0	0	0	-5	2
C=CCN1CCN(S(=O)(=O)c2cccc(OC)c2)C(C(=O)NCc2ccccc2)C1 (centres undefined)	-9	-6	0	0	nt	nt
CN(C)CCN(C)Cc1ccc(F)c(F)c1	51*	11	-1	0	7	0
CCCS(=O)(=O)N1CCN(Cc2ccc(OC)c(Br)c2)CC1	11	6	1	0	nt	nt
COc1cccc(C(=O)N2CCN(Cc3cccc(Br)c3)CC2)c1	54*	10	-2	1	-3	-2
Cc1nc2sc(C(c3ccccc3Cl)N3CCCC3)c(O)n2n1 (centres undefined)	-8	-3	1	0	nt	nt
Oc1ccc(CCNc2cc(-c3cccs3)ncn2)cc1	59*	-18	3	0	44*	4	AS interf DR=>6.7
Cc1cccc(C)c1NC(=O)CSC1=C(C#N)C(c2ccccc2C(F)(F)F)C2=C(CCCC2=O)N1 (centres undefined)	1	-8	-1	0	nt	nt
O=C1NCCN(Cc2cccc(C(F)(F)F)c2)C1CC(=O)N1CCCCCC1 (centres undefined)	7	8	1	0	nt	nt
CCN1CCN(C(=O)Cn2cc3c(n2)CCCCC3)CC1	14	-3	-1	1	nt	nt
O=C(NCc1ccc2c(c1)OCO2)C1CCC(CNc2nc(=S)[nH]c3ccccc23)CC1 (centres undefined)	57*	0	0	0	-13	-5

Source: PubChem BioAssay (The Scripps Research Institute Molecular Screening Center)
